Our source for the outcome and AC50 values is PubChem BioAssay (EPA / NIEHS).

Each structure is given as a SMILES string. Records with an inconclusive call do not appear. Active and inactive are the calls of the source. The calls were made as follows, unless noted: active = hit-call score of the fitted dose curve at least 0.9, where 1 is the maximum; inconclusive = response in the unintended direction; inactive = score below 0.9.

Experiment [1] in a line: TOX21_p53_BLA_p2_viability: Viability Assessment in the Tox21 HCT-116 p53 Agonism Beta-lactamase Assay, Phase 2 (AID 2283591).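 Also: actives lower the ATP signal meaning cytotoxicity.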 Put shortly:
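Cytotoxicity readout: CellTiter-Glo ATP luminescence, 30 min at room temperature, after the beta-lactamase read. Cells were HCT116 exposed 16 h at 37C to compounds pin-transferred at 217-fold dilution from DMSO stocks.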

Experiment [2] concerns the target Cellular tumor antigen p53 (Homo sapiens) (UniProt P04637). Briefly: TOX21_p53_BLA_p2_ratio: Tox21 HCT-116 p53 Agonism Beta-lactamase Assay, Ratio, Phase 2 (AID 2283592). The method, boiled down: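 First, HCT116 reporter cells settle for 5 h at 37C. Next, DMSO compound solutions are pinned in (217-fold dilution) and left 16 h. Finally, CCF4-AM substrate is loaded 2 h at room temperature and the 460/530 nm ratio read.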

The nature of experiment [3]: TOX21_p53_BLA_p3_viability: Viability Assessment in the Tox21 HCT-116 p53 Agonism Beta-lactamase Assay, Phase 3 (AID 2283593).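 Also: cells exposed to compound for 16 h before reading.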 Put shortly: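 Cellular ATP was quantified by CellTiter-Glo luminescence, read after 30 min at room temperature. Beforehand, HCT116 cells (4000/well) received compound 5 h post-seeding, 217-fold diluted from DMSO, then incubated 16 h at 37C.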

The target of experiment [4] is Cellular tumor antigen p53 (Homo sapiens) (UniProt P04637). Description: TOX21_p53_BLA_p3_ratio: Tox21 HCT-116 p53 Agonism Beta-lactamase Assay, Ratio, Phase 3 (AID 2283596). Put shortly: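 Cells were seeded at 4000/well, rested 5 h at 37C, then dosed with DMSO compound solutions (217-fold dilution) for 16 h. CCF4-AM substrate was loaded for 2 h at room temperature, and the 460/530 nm emission ratio was fitted for gain of signal versus DMSO.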
Sequence of Cellular tumor antigen p53 (Homo sapiens) (P04637 whole entry, looked up): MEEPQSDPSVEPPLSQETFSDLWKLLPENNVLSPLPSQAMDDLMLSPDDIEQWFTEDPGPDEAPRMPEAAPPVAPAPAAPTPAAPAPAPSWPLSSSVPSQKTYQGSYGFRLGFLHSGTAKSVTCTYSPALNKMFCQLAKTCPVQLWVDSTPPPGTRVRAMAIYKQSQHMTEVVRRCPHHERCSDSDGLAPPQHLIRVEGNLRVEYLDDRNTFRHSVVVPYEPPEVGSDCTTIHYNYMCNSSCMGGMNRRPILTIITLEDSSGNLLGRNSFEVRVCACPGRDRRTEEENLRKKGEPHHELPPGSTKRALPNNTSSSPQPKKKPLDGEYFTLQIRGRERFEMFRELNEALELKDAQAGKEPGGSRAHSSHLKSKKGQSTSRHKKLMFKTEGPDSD

Experiment [5] shares this target. Description: TOX21_p53_BLA_p4_ratio: Tox21 HCT-116 p53 Agonism Beta-lactamase Assay, Ratio, Phase 4 (AID 2283601). Put shortly:
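Signal is the blue/green (460nm/530nm) ratio of cleaved versus uncleaved CCF4-AM substrate, read after 2 h substrate loading. Cells were HCT116 carrying the p53-responsive beta-lactamase reporter, dosed 16 h at 37C, 5% CO2; CellTiter-Glo measured in parallel.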

Experiment [6] in a line: TOX21_p53_BLA_p5_viability: Viability Assessment in the Tox21 HCT-116 p53 Agonism Beta-lactamase Assay, Phase 5 (AID 2283600). Put shortly:
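Decreased CellTiter-Glo luminescence denotes lost viability. Exposure: 16 h at 37C, 5% CO2, with compounds from DMSO stocks diluted 217-fold in wells of 4000 cells.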

The target in experiment [7] is Cellular tumor antigen p53 (Homo sapiens) (UniProt P04637). Briefly: TOX21_p53_BLA_p5_ratio: Tox21 HCT-116 p53 Agonism Beta-lactamase Assay, Ratio, Phase 5 (AID 2283599). The method, boiled down:
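Beta-lactamase reporter ratio (blue 460 nm over green 530 nm, 405 nm excitation) after 2 h CCF4-AM loading, in HCT-116 cells exposed 16 h at 37 C to compounds pinned at 217-fold dilution. Increases relative to DMSO baseline scored.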

A short description of experiment [8]: TOX21_p53_BLA_p4_viability: Viability Assessment in the Tox21 HCT-116 p53 Agonism Beta-lactamase Assay, Phase 4 (AID 2283597).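 Also: hits lower the luminescence signal meaning cytotoxicity.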 Put shortly: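 4000 HCT116 cells per well; 5 h attachment; compounds from DMSO, 217-fold dilution; 16 h at 37C. Then CCF4-AM, 2 h RT, followed by CellTiter-Glo, 30 min RT, luminescence. Decrease = cytotoxicity.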
Experiment [9] in a line: CCTE_Harrill_HTTr_Apoptosis_MCF7: CCTE's 6-hour Apoptosis Assessment for the High-Throughput Transcriptomics (HTTr) Platform, in MCF-7 cells cultured in DMEM + 10% fetal bovine serum, Harrill Lab (AID 2284011; active = hit-call score of the fitted dose curve at least 0.9, where 1 is the maximum; inactive = score below 0.9). The method, boiled down:
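MCF-7 cells in DMEM + 10% FBS exposed 6 h to chemicals over an eight-point dilution series. Caspase-3/7 activation imaged by high-content CellEvent Green staining; fitted bidirectionally versus DMSO.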

For experiment [10], the target named is PGR (gene 5241) (UniProt P06401). Description: TOX21_PR_BLA_Followup_Agonist_ratio: Tox21 HEK293 Progesterone Receptor (PR) Agonism Beta-lactamase Follow-Up Assay, Ratio (AID 2283933). The method, boiled down: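 Ratio-based beta-lactamase reporter signal after 16 hr compound treatment of PR-UAS-bla HEK293T cells at 37C. Substrate loading lasted 2 hr at room temperature.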
Sequence of PGR (gene 5241) (P06401 whole entry, looked up): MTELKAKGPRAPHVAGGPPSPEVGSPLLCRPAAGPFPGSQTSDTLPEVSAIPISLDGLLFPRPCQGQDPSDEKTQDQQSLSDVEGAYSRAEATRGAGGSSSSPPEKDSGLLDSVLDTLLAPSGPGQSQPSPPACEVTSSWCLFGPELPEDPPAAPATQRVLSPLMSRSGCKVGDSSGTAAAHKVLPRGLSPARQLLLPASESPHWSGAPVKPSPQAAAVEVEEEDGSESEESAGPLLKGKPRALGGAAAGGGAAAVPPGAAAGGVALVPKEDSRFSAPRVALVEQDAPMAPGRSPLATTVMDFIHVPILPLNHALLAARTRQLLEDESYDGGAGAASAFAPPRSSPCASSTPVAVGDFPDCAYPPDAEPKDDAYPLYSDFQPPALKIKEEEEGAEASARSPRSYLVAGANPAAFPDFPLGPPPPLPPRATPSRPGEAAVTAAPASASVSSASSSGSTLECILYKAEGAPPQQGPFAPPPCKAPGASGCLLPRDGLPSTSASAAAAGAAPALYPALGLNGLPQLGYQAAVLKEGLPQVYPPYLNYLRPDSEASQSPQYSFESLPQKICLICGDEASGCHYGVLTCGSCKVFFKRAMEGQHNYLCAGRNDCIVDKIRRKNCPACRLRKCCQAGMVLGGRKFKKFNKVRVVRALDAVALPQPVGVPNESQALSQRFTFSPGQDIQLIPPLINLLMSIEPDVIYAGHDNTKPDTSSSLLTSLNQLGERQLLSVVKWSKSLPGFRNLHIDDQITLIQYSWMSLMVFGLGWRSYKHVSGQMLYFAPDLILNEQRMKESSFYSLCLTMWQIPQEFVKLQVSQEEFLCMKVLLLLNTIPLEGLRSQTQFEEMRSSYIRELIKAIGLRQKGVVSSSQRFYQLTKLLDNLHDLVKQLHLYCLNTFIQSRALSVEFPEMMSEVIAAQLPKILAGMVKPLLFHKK

The target is the same in experiment [11]. Briefly: TOX21_PR_BLA_Followup_Antagonist_ratio: Tox21 HEK293 Progesterone Receptor (PR) Antagonism Beta-lactamase Follow-Up Assay, Ratio (AID 2283934).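 Also: PR-UAS-bla HEK293T cells stimulated with 1 nM R5020 agonist for 16 hr.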 The method, boiled down:
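Measured in PR-UAS-bla HEK293T cells co-treated with compound and 1 nM promegestone for 16 hr; beta-lactamase ratio read after 2 h FRET substrate loading, with parallel CellTiter-Glo cytotoxicity.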

A short description of experiment [12]: TOX21_PR_BLA_Followup_Antagonist_viability: Viability Assessment in the Tox21 HEK293 Progesterone Receptor (PR) Antagonism Beta-lactamase Follow-Up Assay (AID 2283936).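 Also: cells exposed to compound with R5020 agonist for 16 h; hits lower the luminescence signal meaning cytotoxicity.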 The method, boiled down: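 PR-UAS-bla HEK293T cells in medium with 2% charcoal-stripped FBS were treated with compounds plus R5020 for 16 hr at 37C. After the beta-lactamase read, CellTiter-Glo was added to the same wells and luminescence read after 30 min at room temperature.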

Experiment [13] addresses PGR (gene 5241) (UniProt P06401). Description: TOX21_PR_LUC_Followup_Agonist: Tox21 HEK293 Progesterone Receptor (PR) Agonism Luciferase Follow-Up Assay (AID 2283937; active = hit-call score of the fitted dose curve at least 0.9, where 1 is the maximum; inactive = score below 0.9). Put shortly:
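In HEK293 cells stably expressing PR-A with a luciferase reporter, compounds were incubated 16 h at 37C, and induced luminescence was quantified with ONE-Glo, multiplexed with cell viability.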

Experiment [14] can be described thus: TOX21_PR_LUC_Followup_Antagonist_viability: Viability Assessment in the Tox21 HEK293 Progesterone Receptor (PR) Antagonism Luciferase Follow-Up Assay (AID 2283940). The method, boiled down: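 Loss of CellTiter-Glo ATP signal indicates cytotoxicity in HEK293-PR-A-luc cells grown in 10% charcoal-stripped FBS medium, seeded 3,000 per well and incubated 16 h with compound at 37C.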

Experiment [15] in a line: TOX21_PR_LUC_Followup_Agonist_viability: Viability Assessment in the Tox21 HEK293 Progesterone Receptor (PR) Agonism Luciferase Follow-Up Assay (AID 2283941).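 Also: loss of signal means cytotoxicity so actives lower viability.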 Put shortly:
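Seeding: HEK293-PR-A-luc, 3,000 cells/well, 5 h at 37C. Treatment: compound in DMSO, 16 h, 37C. Read: CellTiter-Glo ATP luminescence, signal loss taken as lower viability.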

On to `FC(F)OC(F)(F)C(F)Cl` (stereo not given), for which the call in experiment [1], in [2], in experiment [3], in experiment [4] and in experiment [5] was inactive.
Take `BrCCc1ccccc1`: the outcome in experiment [1], in experiment [2], in experiment [3], in experiment [4] and in experiment [6] was inactive.
As to `CC(C)CCON=O`, the molecule was called inactive in experiment [1], in [2], in [3], in experiment [7], in [6] and in experiment [5].
For the molecule `OC(c1ccccc1)(c1ccccc1)C1CN2CCC1CC2` (stereo not given), the molecule was called inactive in experiment [1], in [2], in [3], in experiment [8], in experiment [7] and in experiment [6]. Moreover, in experiment [5], the result was inactive.
With `II`, the molecule was classed as inactive in experiment [1], in [2], in [3], in experiment [8], in experiment [7] and in experiment [5]. The result in [9] was inactive.
In the case of `O=C1c2ccccc2C(=O)c2ccccc21`, the result in experiment [1], in [2], in experiment [3], in experiment [8], in [6] and in experiment [5] was inactive.
For `CCOP(=S)(OCC)Oc1cc(Cl)c(Br)cc1Cl`, the result in [1], in experiment [2], in experiment [3], in experiment [7], in experiment [6] and in [5] was inactive. Also, the outcome (in the experiment with PGR (gene 5241) [10]; in experiment [12]; with PGR (gene 5241) [13]; in experiment [14]; in experiment [15]) was inactive. For the same molecule, the results for the AC50 (in [8]; with PGR (gene 5241) [11]) were 72.9 µM (active) and 6.49 µM (active), respectively.
Consider `CNCC(O)c1ccc(O)cc1` (stereo not given), for which the molecule was classed as inactive in experiment [1], in experiment [2], in experiment [3], in experiment [8], in experiment [7] and in experiment [6]. In addition, the result in experiment [5] was inactive.
With `CN1CCC(O)(c2ccc(F)cc2)C(C(=O)c2ccc(F)cc2)C1` (stereo not given), the call in [1], in [2], in experiment [3] and in experiment [7] was inactive.
